Results taken from PubChem BioAssay (NCI).
Compounds without any hit were thinned out: in the full panel of roughly 83,000, 20% have a hit.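 96-well plates, one dose, 48 hours. Percent growth reported; active if below 10.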 Values without a mark were called inactive. Calls of active or inactive are those of the source.

Experiments:
Assay in all cases: NCI-60 one-dose screen, 48 h (100 = growth as untreated, 0 = no growth, -100 = all killed)
Settings in all cases: 10 µM unless noted
HCT-15 colon = tested on: HCT-15 colon
HT29 colon = tested on: HT29 colon
SNB-75 CNS = tested on: SNB-75 CNS
SNB-19 CNS = tested on: SNB-19 CNS
U251 CNS = tested on: U251 CNS
PC-3 prostate = tested on: PC-3 prostate
SK-MEL-5 melanoma = tested on: SK-MEL-5 melanoma
LOX IMVI melanoma = tested on: LOX IMVI melanoma
SK-MEL-28 melanoma = tested on: SK-MEL-28 melanoma

Structure (SMILES) | growth (HCT-15 colon) | growth (HT29 colon) | growth (SNB-75 CNS) | growth (SNB-19 CNS) | growth (U251 CNS) | growth (PC-3 prostate) | growth (SK-MEL-5 melanoma) | growth (LOX IMVI melanoma) | growth (SK-MEL-28 melanoma)
COc1cccc(-c2nn(-c3ccccc3)cc2-c2ccnc(NCCCO)c2)c1 | 26.3% | 7.65% (active) | 23.4% | 36.3% | 21% | 46.4% | 29.8% | 33.6% | 
Cn1c(=O)c2c(nc(N3CCCC3)n2C)n(C)c1=O | 103% | 94.5% | 89.9% | 106% | 87.5% | 91.2% | 102% | 96.5% | 104%
O=S(=O)(NCCNc1cc(-c2cn(-c3ccccc3)nc2-c2cccc(O)c2)ccn1)c1ccc(C(F)(F)F)cc1 | 28.5% | 4.36% (active) | 49.7% | 54.4% | 36.5% | 22.6% | 36.9% | 23.5% | 
CC(=O)OCCCCCCn1c2ccccc2c2c3c(c4c5ccccc5n(C)c4c21)C(=O)N(O)C3=O | 69.5% | 23.7% | 101% | 77.5% | 58.4% | 52.9% | 41.7% | 5.8% (active) | 
O=C1CCN2C(=O)Nc3ccccc3C2C1 (stereo not given) | 99% | 104% | 83.4% | 92% | 104% | 95.2% | 103% | 106% | 
COc1cccc(-c2nn(-c3ccccc3)cc2-c2ccnc(NCCCN)c2)c1 | 56.7% | 86.2% | 45.4% | 48.9% | 38.9% | 47.7% | 28.5% | 54.8% | 
O=S(=O)(NCCNc1cc(-c2cn(-c3ccccc3)nc2-c2cccc(O)c2)ccn1)c1ccc(Cl)cc1 | 7.32% (active) | 0.572% (active) | 53.8% | 47.7% | 22.1% | 14.9% | 15.5% | 30% | 
COc1cc(-c2cc3cc(O)ccc3oc2=O)cc(OC)c1OC | 91.4% | 103% | 65.3% | 95.5% | 99.3% | 85.3% | 93.6% | 103% | 
CCc1ccccc1NC(=O)c1sc2nc3c(cc2c1N)CCCC3 | 28.1% | 13.5% | 12.3% | 37.6% | 27.8% | 52.9% | 34.8% | 36.5% | 
CCCCCCCC(=O)SCC/C=C/[C@@H]1CC(=O)NCc2cccc(n2)CN(Cc2ccc(Cl)cc2)CC(=O)N[C@@H](C(C)C)C(=O)O1 | 20.7% | -2.23% (active) | 18.6% | 15.3% | -48.2% (active) | 9.67% (active) | -84.6% (active) | -61.5% (active) | 
COc1ccc(C2=NN(c3nc(-c4ccc(OC)cc4)c(C#N)c(=O)n3C)C(=O)CC2)cc1 | 106% | 109% | 86.5% | 96.7% | 100% | 82.4% | 96.3% | 101% | 
COc1ccc(C2NC(=O)Nc3ccccc32)c(OC)c1 (stereo not given) | 100% | 108% | 68.7% | 99.1% | 99.7% | 82.2% | 96% | 103% | 
COc1ccc(-c2nc(Nc3ccc(-c4nc5ccccc5[nH]4)cc3)nc(N3CCOCC3)n2)cc1 | -62.2% (active) | -23.1% (active) | -19.2% (active) | 17.5% | 6.38% (active) | 2.31% (active) | -90.7% (active) | -75.6% (active) | -34% (active)
c1ccc(-c2nc(Nc3ccc(-c4nc5ccccc5[nH]4)cc3)nc(N3CCOCC3)n2)cc1 | -68.9% (active) | -59.9% (active) | -89.6% (active) | -18.6% (active) | -67.5% (active) | -35.5% (active) | -95.4% (active) | -89% (active) | -82.9% (active)
COc1ccc2c(c1)c(-c1nc(-c3cn(C)c4ncccc34)cs1)cn2CCCN1CCCCC1 | -69.9% (active) | -16.5% (active) | 77.5% | 55.2% | -18.4% (active) | 51.1% | 28.6% | 28.3% | -77.5% (active)
Cc1cc(Cl)nc(N(CCNc2ccnc3cc(Cl)ccc23)Cc2ccco2)n1 | 35.7% | 30.3% | 81.5% | 37.9% | 17.9% | 34.1% | 42.9% | 22.5% | 3.02% (active)
COc1cc2ncnc(Nc3ccc(Oc4ccnc(C)c4)c(C)c3)c2cc1NC(=O)CC1CCSS1 (stereo not given) | -72.4% (active) | -80.7% (active) | -3.3% (active) | -32.2% (active) | -13.4% (active) | -50.3% (active) | -89.1% (active) | -87.8% (active) | -66% (active)
O=C1c2ccccc2NC(c2cn(-c3ccccc3)nc2-c2cccs2)N1Cc1ccccc1 (stereo not given) | 77.7% | 75% | 87.7% | 95.4% | 86.9% | 64.8% | 80.9% | 62.1% | 97.3%
Cc1cc(N2CCCCC2)nc(N(CCCNc2ccnc3cc(Cl)ccc23)Cc2ccco2)n1 | 11.3% | 2.02% (active) | 54.3% | 27.4% | 24.7% | 2.61% (active) | -91.8% (active) | -34.7% (active) | -23.5% (active)
COc1ccc(/C=C/C(=O)NCCO)cc1 | 98% | 96.1% | 80.7% | 111% | 94.8% | 91.8% | 101% | 95.9% | 104%
COc1cnc2c(c1)C(=O)c1c-2n(CCCNC2=NCCS2)c(=O)c2cc([N+](=O)[O-])ccc12 | -60.8% (active) | -42.4% (active) | 23.7% | 27.2% | -83.9% (active) | -48.1% (active) | -41% (active) | -91.3% (active) | -35.9% (active)
O=C(N/N=C/c1ccccc1SSc1ccccc1/C=N/NC(=O)c1ccccc1)c1ccccc1 | 21.6% | 43.3% | 65.8% | 44.8% | 34.1% | 40.2% | 22.5% | 11.1% | 39.6%
Cc1cc(N2CCCC2)nc(N(CCNc2ccnc3cc(Cl)ccc23)Cc2ccco2)n1 | 18.3% | 5.58% (active) | 68.8% | 29.4% | 46.5% | 0.723% (active) | -93% (active) | 4.43% (active) | 31%
Nc1nc(Br)nc2c1ncn2C1CC(O)C(CO)O1 (stereo not given) | 59.1% | 66.3% | 77.4% | 48.6% | 68.7% | 70.1% | 51.2% | 82.4% | 95.8%
Cn1c(=O)c2c(ncn2CCC(=O)Nc2ccc(F)cc2)n(C)c1=O | 106% | 94% | 91.5% | 102% | 98.4% | 80.9% | 111% | 97.9% | 114%
C[C@]12CC[C@@H]3c4ccc(O)cc4CC[C@H]3[C@@H]1C[C@H](O)[C@@H]2O | 97.3% | 109% | 82% | 102% | 100% | 92.4% | 94.1% | 92.4% | 96.5%
COc1cc(-c2cc3ncccc3c3[nH]c(=O)c4cccnc4c23)cc(OC)c1OC | 30.6% | 8% (active) | -3.35% (active) | 53.7% | 16.8% | 13.2% | -5.2% (active) | 42.5% | 68.2%
Fc1ccc(NCc2nnc(-c3ccc(Cl)cc3)o2)cc1 | 81.7% | 70% | 73.6% | 83.2% | 77.8% | 54.3% | 79.8% | 80.1% | 93.9%
COc1ccc2c(c1)c(-c1nc(-c3cn(C)c4ncccc34)cs1)cn2CCN | 58.5% | 74.5% | 78.2% | 80.7% | 84.8% | 70.2% | 60.3% | 68.1% | 99%
